Assay [1] is described as follows: qHTS assay to identify aromatase inhibitors - cell viability counter screen (AID 743084).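 Note: cells stimulated with testosterone during compound exposure; nearly all actives have a fitted effect of over 55% in size.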 Note: potency is the fitted concentration of half-maximal effect. On the technique in general: In qHTS, concentration-response curves come from the screen itself.
Assay [2] has as its target Aryl hydrocarbon receptor (Homo sapiens) (UniProt P35869). Put plainly: qHTS assay to identify small molecule that activate the aryl hydrocarbon receptor (AhR) signaling pathway (AID 743085).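 For activation: HG2L7.5c1 human HepG2 liver cells with stably integrated DRE-driven firefly reporter; series mostly up to about 70 µM.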 Note: nearly all actives have a fitted effect of over 15% in size. Note: potency is the fitted concentration of half-maximal effect. In outline: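 24 h compound exposure, 37C, HepG2-derived HG2L7.5c1 cells with DRE-responsive luciferase. Readouts: fluorescence viability, then luminescence at room temperature after 30 min.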

Assay [3] can be described thus: qHTS assay to identify small molecule that activate the aryl hydrocarbon receptor (AhR) signaling pathway - cell viability counter screen (AID 743086). Note: nearly all actives have a fitted effect of over 45% in size. Note: potency is the fitted concentration of half-maximal effect. In outline:
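HepG2-AhR-luc (HG2L7.5c1) cells, 4000/well, were preincubated 5 h at 37C, exposed to compound in qHTS format for 24 hr at 37C, then given CellTiter-Fluor for 30 min; viability was read as fluorescence in the reporter wells.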

Assay [4] in a line: qHTS assay to identify small molecule antagonists of the peroxisome proliferator-activated receptor gamma (PPARg) signaling pathway - cell viability counter screen (AID 743194). Note: nearly all actives have a fitted effect of over 55% in size. In outline:
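PPARg-UAS-bla HEK293H cells were plated, rested 5 h at 37 C, then treated with compounds plus rosiglitazone (50 nM final) for 17 h at 37 C; viability was then read by CellTiter-Glo luminescence after 30 min at room temperature.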

Assay [5] can be described thus: qHTS assay for small molecule agonists of the antioxidant response element (ARE) signaling pathway (AID 743202; active = well fitted activation curve with a large enough effect in the signal ratio in the repeat runs, not every such curve was filed as active; the % refers to the signal ratio). In outline:
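Compounds delivered in DMSO to ARE-bla HepG2 cells (2,000 cells/well, pre-incubated 5 h) and left 16 h at 37 C. LiveBLAzer B/G FRET substrate then added for 2 h at RT before fluorescence reading.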

The nature of assay [6]: qHTS assay for small molecule activators of the heat shock response signaling pathway - cell viability counter screen (AID 743209). Note: nearly all actives have a fitted effect of over 50% in size. Note: potency is the fitted concentration of half-maximal effect. In outline: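 Readout: CellTiter-Glo luminescence, 30 min at room temperature. System: HSE-bla HeLa cells, 1500/well, plated overnight. Treatment: compounds in DMSO, 5 h at 37 C.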
The nature of assay [7]: qHTS assay to identify small molecule agonists of the peroxisome proliferator-activated receptor delta (PPARd) signaling pathway - cell viability counter screen (AID 743211). Note: nearly all actives have a fitted effect of over 55% in size. In outline: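 Luminescent ATP viability assay (CellTiter-Glo, 30 min RT) in UAS-bla HEK293H cells carrying the PPAR delta reporter construct, 3000 cells/well, after a 17 h compound treatment at 37 C.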

The nature of assay [8]: qHTS assay to identify small molecule antagonists of the peroxisome proliferator-activated receptor delta (PPARd) signaling pathway - cell viability counter screen (AID 743213). Note: nearly all actives have a fitted effect of over 50% in size. The gist of the method:
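CellTiter-Glo was added to PPARd-bla HEK293H wells following 17 h compound treatment in the presence of 300 nM L165041. Luminescence was recorded after 30 min at room temperature.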

The target of assay [9] is Peroxisome proliferator-activated receptor delta (Homo sapiens) (UniProt Q03181). Description: qHTS assay to identify small molecule antagonists of the peroxisome proliferator-activated receptor delta (PPARd) signaling pathway (AID 743215; active = well fitted inhibition curve with a large enough effect in the signal ratio in the repeat runs, not every such curve was filed as active; the % refers to the signal ratio;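 note: cells stimulated with agonist L165041 at 300 nM final during compound exposure; series mostly up to about 62 µM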). In outline: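 HEK293H UAS-bla, PPARd; agonist L165041 300 nM final with cpd in DMSO; 37 C 17 h; FRET substrate, RT 2 h; fluorescence intensity.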
Peroxisome proliferator-activated receptor delta (Homo sapiens), sequence (Q03181 whole entry, looked up): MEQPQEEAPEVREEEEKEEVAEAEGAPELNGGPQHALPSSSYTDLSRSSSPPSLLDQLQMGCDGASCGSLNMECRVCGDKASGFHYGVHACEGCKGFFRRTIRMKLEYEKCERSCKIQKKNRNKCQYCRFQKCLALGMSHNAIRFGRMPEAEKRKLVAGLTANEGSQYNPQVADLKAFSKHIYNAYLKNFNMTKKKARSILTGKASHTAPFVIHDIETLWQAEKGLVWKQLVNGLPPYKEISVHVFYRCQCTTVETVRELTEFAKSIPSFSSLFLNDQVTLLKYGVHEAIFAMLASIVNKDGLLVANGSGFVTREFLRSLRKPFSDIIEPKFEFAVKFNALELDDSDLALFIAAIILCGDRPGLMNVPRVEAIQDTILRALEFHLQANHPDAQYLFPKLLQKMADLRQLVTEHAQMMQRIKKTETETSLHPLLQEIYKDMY

Assay [10] concerns the target Bile acid receptor (Homo sapiens) (UniProt Q96RI1). Description: qHTS assay to identify small molecule antagonists of the farnesoid-X-receptor (FXR) signaling pathway (AID 743217; active = well fitted inhibition curve with a large enough effect in the signal ratio in the repeat runs, not every such curve was filed as active; the % refers to the signal ratio; note: potency is the fitted concentration of half-maximal effect). In outline: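 GeneBLAzer FXR-UAS-bla HEK 293T, CDCA-stimulated (50 uM final). Compound treatment 16 h, 37 °C. Detection: beta-lactamase cleavage of B/G FRET substrate, fluorescence.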
Assay [11] is described as follows: qHTS assay to identify small molecule agonists of the farnesoid-X-receptor (FXR) signaling pathway - cell viability counter screen (AID 743218). Note: nearly all actives have a fitted effect of over 45% in size. In outline:
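Parallel cytotoxicity test: compound-treated (16 h, 37 C) HEK 293T FXR-bla reporter cells were lysed with CellTiter-Glo and luminescence recorded.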

Assay [12] deals with Bile acid receptor (Homo sapiens) (UniProt Q96RI1). Description: qHTS assay to identify small molecule agonists of the farnesoid-X-receptor (FXR) signaling pathway (AID 743220; active = well fitted activation curve with a large enough effect in the signal ratio in the repeat runs, not every such curve was filed as active; the % refers to the signal ratio). The gist of the method:
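Beta-lactamase reporter under UAS control in GeneBLAzer FXR HEK 293T cells (5000/well) measured with LiveBLAzer FRET substrate after 2 h at room temperature. Compound exposure lasted 16 h at 37C.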

Assay [13] can be described thus: qHTS assay to identify small molecule antagonists of the farnesoid-X-receptor (FXR) signaling pathway - cell viability counter screen (AID 743221; active = well fitted cell-killing curve with a large enough effect in the repeat runs, not every such curve was filed as active; note: nearly all actives have a fitted effect of over 50% in size). The gist of the method:
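In GeneBLAzer FXR-UAS-bla HEK 293T cells stimulated with 50 uM chenodeoxycholic acid (final), compounds acted for 16 h at 37 C. Viability was assessed afterwards by CellTiter-Glo luminescence.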

Assay [14] has as its target Peroxisome proliferator-activated receptor gamma (Homo sapiens) (UniProt P37231). Put plainly: qHTS assay to identify small molecule agonists of the peroxisome proliferator-activated receptor gamma (PPARg) signaling pathway (AID 743094; active = well fitted activation curve with a large enough effect in the signal ratio in the repeat runs, not every such curve was filed as active; the % refers to the signal ratio). In outline:
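Compounds dissolved in DMSO were added to PPARg UAS-bla HEK293H cells for 17 h at 37C, and reporter expression was quantified by fluorescence intensity after 1 h with LiveBLAzer B/G FRET substrate.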

Assay [15] is described as follows: qHTS assay for small molecule agonists of the antioxidant response element (ARE) signaling pathway - cell viability counter screen (AID 743203; calls by dose curve; note: nearly all actives have a fitted effect of over 55% in size). In outline:
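Following 16 hrs of compound treatment at 37C, HepG2 cells with an ARE-controlled beta-lactamase gene were lysed with CellTiter-Glo. Luminescence was read after 30 min at room temperature.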

Assay [16] can be described thus: qHTS assay for small molecule activators of the heat shock response signaling pathway (AID 743210; active = well fitted activation curve with a large enough effect in the signal ratio in the repeat runs, with a control signal flat, not every such curve was filed as active; the % refers to the signal ratio; note: potency is the fitted concentration of half-maximal effect;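 for activation: HeLa cells with beta-lactamase reporter driven by heat shock elements; series mostly up to about 63 µM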). The gist of the method: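 Reporter gene assay: HeLa cells stably bearing an HSE-bla construct, compound treatment 5 h at 37 C, LiveBLAzer substrate 2.5 h at RT, fluorescence intensity.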
Assay [17] deals with Vitamin D3 receptor (Homo sapiens) (UniProt P11473). Put plainly: qHTS assay to identify small molecule agonists of the vitamin D receptor (VDR) signaling pathway (AID 743222; calls by dose curve). The gist of the method: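 In VDR-bla cells, compound-induced beta-lactamase expression is quantified by FRET substrate fluorescence. Treatment lasts 16 h at 37C; substrate develops 2 h at room temperature.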
Vitamin D3 receptor (Homo sapiens), sequence (P11473 whole entry, looked up): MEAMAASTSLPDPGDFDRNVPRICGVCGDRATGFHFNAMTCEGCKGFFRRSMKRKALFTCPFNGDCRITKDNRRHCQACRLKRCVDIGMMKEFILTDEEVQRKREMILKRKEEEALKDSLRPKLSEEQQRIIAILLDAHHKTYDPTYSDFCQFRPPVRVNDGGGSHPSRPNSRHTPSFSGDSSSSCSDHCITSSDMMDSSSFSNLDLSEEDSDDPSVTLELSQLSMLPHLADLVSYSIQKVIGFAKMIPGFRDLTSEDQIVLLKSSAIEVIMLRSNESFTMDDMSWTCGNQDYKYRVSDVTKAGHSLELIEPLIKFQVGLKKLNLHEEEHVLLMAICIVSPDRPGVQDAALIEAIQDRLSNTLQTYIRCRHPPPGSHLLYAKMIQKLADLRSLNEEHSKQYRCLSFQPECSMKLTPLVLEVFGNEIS

Assay [18] has the same target. Put plainly: qHTS assay to identify small molecule antagonists of the vitamin D receptor (VDR) signaling pathway (AID 743223; active = well fitted inhibition curve with a large enough effect in the signal ratio in the repeat runs, not every such curve was filed as active; the % refers to the signal ratio). In outline:
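Agonist 1alpha,25-dihydroxyvitamin D3 (3 nM in well) was added with each compound to VDR-bla cells preincubated 4 h. Cells stood 16 h at 37C, then FRET substrate 2 h at room temperature; fluorescence intensity recorded.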

Assay [19] has as its target Peroxisome proliferator-activated receptor delta (Homo sapiens) (UniProt Q03181). Description: qHTS assay to identify small molecule agonists of the peroxisome proliferator-activated receptor delta (PPARd) signaling pathway (AID 743212; calls by dose curve). In outline:
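A PPARd-bla HEK293H line with beta-lactamase under an Upstream Activator Sequence is treated with compounds at 37 C. Substrate loading for 2 h at room temperature precedes the fluorescence measurement.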

In assay [20] the target is Peroxisome proliferator-activated receptor gamma (Homo sapiens) (UniProt P37231). Put plainly: qHTS assay to identify small molecule antagonists of the peroxisome proliferator-activated receptor gamma (PPARg) signaling pathway (AID 743191; calls by dose curve; note: series mostly up to about 63 µM; nearly all actives have a fitted effect of over 30% in size). In outline: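 GeneBLAzer PPARg UAS-bla HEK293H cells carrying a UAS-driven beta-lactamase reporter were plated at 3000 cells/well, preincubated 5 h at 37C, then given compound for 17 h at 37C; LiveBLAzer B/G FRET substrate was read after 1 h at room temperature.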
Peroxisome proliferator-activated receptor gamma (Homo sapiens), sequence (P37231 whole entry, looked up): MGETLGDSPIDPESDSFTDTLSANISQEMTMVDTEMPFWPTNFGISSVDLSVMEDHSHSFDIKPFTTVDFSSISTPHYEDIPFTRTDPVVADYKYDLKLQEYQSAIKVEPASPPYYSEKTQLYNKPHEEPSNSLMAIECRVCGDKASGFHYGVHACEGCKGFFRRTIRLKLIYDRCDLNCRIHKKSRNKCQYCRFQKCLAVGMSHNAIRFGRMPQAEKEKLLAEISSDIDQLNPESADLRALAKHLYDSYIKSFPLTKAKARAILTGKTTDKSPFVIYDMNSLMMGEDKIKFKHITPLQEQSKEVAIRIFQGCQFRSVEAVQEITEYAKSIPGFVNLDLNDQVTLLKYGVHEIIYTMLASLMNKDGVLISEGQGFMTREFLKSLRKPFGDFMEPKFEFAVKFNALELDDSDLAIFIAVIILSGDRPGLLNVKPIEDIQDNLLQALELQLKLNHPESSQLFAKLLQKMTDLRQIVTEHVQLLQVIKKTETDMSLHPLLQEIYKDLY

Molecules are shown by their SMILES. Records with an inconclusive call do not appear. Active and inactive are the calls of the source. Unless noted, calls come from the whole dose curve; as a rule, active = well fitted curve in the direction sought with a large enough effect in the repeat runs; inconclusive = weak or mixed curves; inactive = no such curve, though single readings can be large; an effect the other way counts as inactive or inconclusive.

Bile acid receptor (Homo sapiens), sequence (Q96RI1 whole entry, looked up): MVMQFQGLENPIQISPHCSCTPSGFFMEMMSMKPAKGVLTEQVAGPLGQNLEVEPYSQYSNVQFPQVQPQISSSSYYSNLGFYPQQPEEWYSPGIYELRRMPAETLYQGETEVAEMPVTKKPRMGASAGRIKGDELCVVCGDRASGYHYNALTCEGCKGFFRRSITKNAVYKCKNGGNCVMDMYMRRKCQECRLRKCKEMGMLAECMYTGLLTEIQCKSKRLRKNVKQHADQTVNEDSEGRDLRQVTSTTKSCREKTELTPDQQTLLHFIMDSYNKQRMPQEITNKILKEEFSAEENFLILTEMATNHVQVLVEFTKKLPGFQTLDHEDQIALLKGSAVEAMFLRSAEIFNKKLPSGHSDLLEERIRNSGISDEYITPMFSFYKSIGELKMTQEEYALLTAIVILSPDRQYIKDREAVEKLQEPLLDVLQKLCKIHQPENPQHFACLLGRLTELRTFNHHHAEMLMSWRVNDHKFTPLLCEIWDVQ
Aryl hydrocarbon receptor (Homo sapiens), sequence (P35869 whole entry, looked up): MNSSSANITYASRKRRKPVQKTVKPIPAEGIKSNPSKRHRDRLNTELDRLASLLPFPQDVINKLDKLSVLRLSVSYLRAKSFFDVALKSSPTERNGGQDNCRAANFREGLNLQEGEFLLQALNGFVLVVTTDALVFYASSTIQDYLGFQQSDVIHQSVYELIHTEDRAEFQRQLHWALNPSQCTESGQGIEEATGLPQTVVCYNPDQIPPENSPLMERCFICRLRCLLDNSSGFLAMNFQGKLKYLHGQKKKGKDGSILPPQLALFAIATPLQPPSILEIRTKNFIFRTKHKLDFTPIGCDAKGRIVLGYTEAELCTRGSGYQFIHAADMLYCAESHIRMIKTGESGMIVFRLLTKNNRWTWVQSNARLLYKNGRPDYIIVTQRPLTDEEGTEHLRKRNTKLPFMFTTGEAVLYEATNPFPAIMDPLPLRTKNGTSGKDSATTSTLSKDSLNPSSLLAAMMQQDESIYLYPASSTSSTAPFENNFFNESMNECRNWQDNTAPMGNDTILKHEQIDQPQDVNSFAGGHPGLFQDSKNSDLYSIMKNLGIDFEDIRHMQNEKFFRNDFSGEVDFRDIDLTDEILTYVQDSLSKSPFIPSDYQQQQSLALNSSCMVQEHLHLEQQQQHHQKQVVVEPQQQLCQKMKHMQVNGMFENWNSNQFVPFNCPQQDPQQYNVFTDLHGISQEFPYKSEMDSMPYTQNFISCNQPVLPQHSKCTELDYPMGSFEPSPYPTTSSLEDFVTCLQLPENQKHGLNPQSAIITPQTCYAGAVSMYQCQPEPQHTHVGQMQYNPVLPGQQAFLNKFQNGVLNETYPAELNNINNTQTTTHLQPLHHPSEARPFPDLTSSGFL

Take `Nc1c(CC(=O)O)cccc1C(=O)c1ccc(Br)cc1`: the Potency result in [1], in assay [2], in assay [3], in assay [4], in [5] and in [6] was “inactive” each time. The Potency result in assay [7], in [8], in [9], in assay [10], in assay [11] and in assay [12] was “inactive” each time. For the same compound, the Potency entry in assay [13] was “inactive”.
As for `O=P(O)(OCc1ccccc1)OCc1ccccc1`, the Potency result in [1], in assay [2], in assay [3], in assay [14], in assay [15] and in assay [6] was “inactive” in each case. For the same compound, the Potency result in assay [16], in [8], in [11], in assay [12], in assay [13] and in assay [17] was “inactive” in each case. Moreover, the compound was classed as inactive in [18].
Consider `Nc1cccc(S(=O)(=O)c2cccc(N)c2)c1`, for which the Potency result in [1], in assay [2], in assay [3], in assay [14], in assay [4] and in [15] was “inactive” each time. Besides, the Potency result in assay [6], in [16], in assay [7], in [19], in assay [9] and in [13] was “inactive” each time. Moreover, the Potency entry in assay [17] is “inactive”. Further, the compound was classed as inactive in [18].
Turning to `COc1ccc(-c2nc3ccc(C4=NNC(=O)CC4C)cc3[nH]2)cc1` (configuration not stated), the Potency result in assay [1], in assay [3], in assay [14], in [5], in [15] and in assay [16] was “inactive” each time. In addition, the Potency result in assay [19], in assay [12], in [13] and in assay [17] was “inactive” throughout. Moreover, the figures for the Potency in assay [2] and in assay [10] were 11.9 µM (active) and 29.8 µM (active), respectively. Also, the compound was classed as inactive in assay [18].
With `O=C(c1ccc(F)cc1)C1CCN(CCn2c(=S)[nH]c3ccccc3c2=O)CC1`, the Potency entry in assay [1], in assay [2], in assay [3], in assay [20], in [15] and in assay [11] was “inactive” each time. In addition, in [16], the Potency is 19.6 µM (active).
`COc1ccc(S(=O)(=O)N2C(=O)[C@@](c3ccccc3OC)(N3C[C@H](O)C[C@H]3C(=O)N(C)C)c3cc(Cl)ccc32)c(OC)c1`: the Potency in assay [1] and in [3] was 30.6 µM (active) in each case. The Potency result in assay [2], in [14], in assay [6], in [16], in [9] and in assay [11] was “inactive” each time. Moreover, the Potency entry in assay [13] and in assay [17] was “inactive” each time.
As for `CCCCCCCCCCCCCCCCOS(=O)(=O)O`, the Potency result in [1], in assay [2], in [3], in [14], in assay [4] and in assay [6] was “inactive” each time. Moreover, the Potency result in assay [11], in assay [12], in [13] and in assay [17] was “inactive” in each case. Moreover, the result in assay [18] was inactive.
In the case of `C=CC(=O)OCCOc1ccccc1`, the Potency entry in [1], in assay [2], in assay [3], in [4], in [5] and in assay [15] was “inactive” throughout. The Potency entry in assay [7], in assay [8], in [13] and in [17] was “inactive” each time. In [6], the Potency is 19.5 µM (active).
